Bioassay records (PubChem BioAssay)
Sampled rows, rich in hits. Any-hit rate of the full collection: about 2.7%.
aDG glyco up = alpha-DG glycosylation activation; activation, % at 10 µM; hit rate 0.22% among 360,000; Pro5-aDG cells, alpha-DG glycosylation AlphaScreen (IIH6); 0% Pro5, 100% B10-LARGE cell signal;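 active = activation of at least 8% versus controls, or a plate z-score of at least 8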;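 note: Pro5 are CHO cells carrying HIG-tagged alpha-DG that lacks glycosylation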
NadD inh = inhibitors of Staphylococcus aureus NadD; hit rate 0.78% among 360,000; AID 602399; inhibition, % at 20 µM; purified NadD enzyme, colorimetric absorbance read-out; in the data active = inhibition above about 26%
MPTP block = inhibitors of mitochondrial permeability transition pore. inhibition, % at 10 µM. AID 602449. hit rate 1.4% among 360,000. isolated mouse mitochondria, Ca2+ swelling absorbance, 30 min;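 active = inhibition of 50% or more, scaled per plate between neutral and stimulator controls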;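 note: 0% = DMSO wells given calcium and 100% = 1 mM EGTA wells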
TAG inh = reduces triacylglycerol accumulation in H9c2 cells. hit rate 0.66% among 230,000. inhibition, % at 12.5 µM. Nile Red lipid (TAG) fluorescence; cells loaded with 200 µM oleic acid;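 active = pattern-corrected inhibition of lipid staining of at least 50% with the nuclear-stain viability signal not falling by more than 50%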;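 note: 0% = DMSO wells and 100% = triacsin C control wells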
Rh123 counter = Rhodamine 123 counter-screen of mitochondrial pore hits; hit rate 78% among 5,000; inhibition, % at 10 µM; shares compounds with MPTP block; isolated mitochondria, membrane potential, Rhodamine 123 fluorescence; in the data active = inhibition above about 22%;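 note: 0% = DMSO vehicle and 100% = positive control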
MPTP abs DR = dose response confirmation of mitochondrial permeability transition pore inhibitors; IC50, µM; isolated mitochondria swelling, absorbance; hit rate 58% among 780; shares compounds with MPTP block; in the data active = IC50 below about 20 µM
MPTP cs DR = MPTP inhibitor counter-screen activity, dose response. shares compounds with MPTP block. isolated mitochondria counterscreen, fluorescence read-out. IC50, µM. hit rate 49% among 780; in the data active = IC50 below about 80 µM
The depositor's hits bear a star; i = inactive; x = no result shown.

SMILES	aDG glyco up	NadD inh	MPTP block	TAG inh	Rh123 counter	others
CCCCOc1ccc(C(=O)OC2CC(C)N(C)CC2C)cc1 (configuration not stated)	3	-1	83*	7	-6	MPTP abs DR=9.7*;MPTP cs DR=74*
CC(NC(=O)/C=C/c1ccc(Br)cc1)c1ccc(Cl)cc1 (configuration not stated)	0	-4	78*	x	84*
CCOc1ccc(C(C(=O)NC2CCCC2)N(C(=O)c2snc(C(N)=O)c2N)c2cccc(O)c2)cc1 (configuration not stated)	0	2	2	x	x
Cc1cc(F)ccc1S(=O)(=O)Nc1ccccc1C(=O)Nc1ccccc1N1CCOCC1	0	3	78*	-18	89*
CN1CCN(c2ncnc3c2ncn3[C@H]2CN(Cc3ccc4c(c3)OCO4)C[C@@H](CO)O2)CC1	0	0	0	8	x
CN1C(=O)CN(CCN2CC(=O)N(C)C(=O)C2)CC1=O	0	-3	0	1	x
CCC(C)NC(=O)c1ccc2nc(Cc3ccc(OC)cc3)oc2c1 (configuration not stated)	0	-1	0	-3	x
O=C(O)c1ccc(Nc2nc3ccccc3nc2NS(=O)(=O)c2ccc(F)cc2)cc1	0	6	75*	x	70*
COC(=O)c1cccc(NC(=O)C(C)N2C(=O)c3ccccc3C2=O)c1 (configuration not stated)	0	-3	2	x	x
O=C(CSc1cccc2cccnc12)Nc1cccc(S(=O)(=O)N2CCOCC2)c1	0	-1	2	2	x
CCc1cccc(NC(=O)Cc2ccc([N+](=O)[O-])cc2)c1	0	-5	14	x	x
CN(C)CCC(=O)c1ccc(Cl)cc1	1	4	99*	-15	5	MPTP abs DR=10*;MPTP cs DR=>80
COc1ccc(-c2nc3ccc([N+](=O)[O-])cc3[nH]2)cc1	0	5	58*	x	53*
Cc1ccnc(SCC(=O)Nc2sc3c(c2C#N)CCCC3)n1	4	-4	100*	-44	125*
CC(C)NC(=O)N1Cc2cc(C(=O)NC3CCCCC3)nc(-c3cccc(-c4cccnc4)c3)c2[C@@H]1CCO	0	-12	-1	x	x
O=C(Nc1ccccc1)Nc1ccc(Cl)c(S(=O)(=O)N2CCOCC2)c1	0	-9	62*	-24	86*
O=c1[nH]c(=S)[nH]cc1Oc1ccc(Cl)cc1	0	6	-3	2	x
COc1ccc(OC)c(NC(=O)Nc2ccc(Cl)cc2)c1	0	-9	91*	x	69*
C=C(C)c1cccc(C(C)(C)NC(=O)N2CCCC(C(N)=O)C2)c1 (configuration not stated)	0	2	-4	-4	x
COCCN1C(=O)N[C@@H](CCc2ccccc2)[C@H](C(=O)OC)[C@H]1C	0	1	-1	-1	x
CC(Oc1ccc2ccccc2c1)C(=O)NNC(=O)Nc1ccccc1 (configuration not stated)	0	0	0	6	x
Cc1ccc(-n2c(SCC(=O)NC3CCS(=O)(=O)C3)nc3ccccc3c2=O)c(C)c1 (configuration not stated)	0	-6	0	-2	x
CC(=O)c1ccc(N2CCN(C(=S)Nc3ccc(Cl)c(Cl)c3)CC2)cc1	0	-2	94*	4	77*
CCn1c2c(c(=N)c3c1CCC3)CCC2	0	-1	1	x	x
COCCc1ccc(OC2(C)CCN(Cc3cccn3-c3nccs3)C2)cc1 (configuration not stated)	0	-2	2	9	x
SMILES	aDG glyco up	NadD inh	MPTP block	TAG inh	Rh123 counter	others
COCCn1c(C)cc(C(=O)CSc2nc3ccccc3c(=O)[nH]2)c1C	2	-6	64*	x	14	MPTP abs DR=i;MPTP cs DR=45*
CN(C)C(CNC(=O)C1CCN(S(=O)(=O)c2cc(Cl)ccc2Cl)CC1)Cc1ccccc1 (configuration not stated)	2	-8	-1	3	x
COC(=O)/C(=C\Nc1cccc(Cl)c1C)c1ncc(C(F)(F)F)cc1Cl	0	-7	75*	-4	8	MPTP abs DR=19*;MPTP cs DR=>80
O=c1c(Sc2ccccc2)c(C(F)(F)F)[nH]n1-c1ccccc1	0	-5	70*	x	89*
Cc1ccccc1OCCCCn1cnc2ccccc21	2	2	93*	-21	89*
O=C(Nc1ccc(NC(=O)c2ccc(Cl)cc2Cl)cc1)c1ccc2c(c1)OCO2	0	3	-1	x	x
O=C(Nc1cc(F)ccc1F)N1CCN(c2ccnc3cc(Cl)ccc23)CC1	1	5	59*	-5	36*
C[C@H](CO)N1C[C@H](C)[C@@H](CN(C)Cc2ccccc2)Oc2c(NC(=O)Cc3ccccc3)cccc2C1=O	0	0	7	30	x
COc1ccc(C/C(O)=C(\C#N)c2nc3ccccc3s2)cc1	0	1	38	x	x
O=C(Nc1ccc(Cl)c(Cl)c1)Nc1ccon1	0	-6	69*	13	103*
CC(Oc1ccc(Br)cc1Cl)C(=O)Nc1ccncc1 (configuration not stated)	1	-1	77*	-27	80*
COc1ccc(-c2cc3ncc(C(C)=O)c(C)n3n2)cc1	0	-2	9	17	x
Fc1ccc(CNC(=S)Nc2ccc(Cl)cc2Cl)cc1	0	-5	100*	x	106*
Cc1cccc(Oc2cnn(C(C)(C)C)c(=O)c2Cl)c1	1	2	62*	-38	45*
CCCOc1nc2c(c(=O)n(C)c(=O)n2C)n1C	0	-3	-1	x	x
COC(=O)c1ccc(N2CCC(c3cc(-c4ccc(OC)cc4)n[nH]3)CC2)c([N+](=O)[O-])c1	4	14	19	x	x
COC1(NS(=O)(=O)c2ccc(Br)cc2)C(C)=CC(=O)C=C1C	0	4	78*	-4	4	MPTP abs DR=i;MPTP cs DR=>80
O=C(CSc1nnc(-c2ccccc2O)n1Cc1ccccc1)NNC(=O)c1ccccc1O	0	17	3	8	x
C=CCN1C(=O)c2ccc(C(=O)NCCc3ccc(F)cc3)cc2C1=O	0	-5	1	-6	x
N#C/C(=C\c1ccc(-c2ccccc2Cl)o1)C(=O)Nc1nc2ccccc2s1	0	19	74*	5	43*
S=C(NCc1ccccc1)Nc1ccc(Cl)cc1	0	0	72*	9	81*
COCCN1CCCC(CNCc2cn(C)nc2-c2ccc(Oc3ccccc3)cc2)C1 (configuration not stated)	3	-9	91*	8	-10	MPTP abs DR=4.8*;MPTP cs DR=>80
N#C/C(=C(/O)COC(=O)c1ccc(C#N)cc1)c1nc2ccccc2s1	0	10	79*	x	88*
O=C(Nc1cccc([N+](=O)[O-])c1)Nc1ccc2c(c1)CCC2	1	-8	86*	-21	76*
CCOC(=O)c1ccc(N2CCN(c3ccc(F)cc3)CC2)c(NC(=O)Nc2cccc(OC)c2)c1	0	19	92*	x	84*
O=C(CNc1cccc(S(=O)(=O)N2CCCCC2)c1)Nc1ccc(C(F)(F)F)cc1	0	-7	81*	-17	76*
CC(CN1c2ccccc2Sc2ccccc21)N(C)C (configuration not stated)	0	-1	3	20	x
Cn1c(=O)c2c(nc(NCCc3ccccc3)n2Cc2ccc(F)cc2)n(C)c1=O	1	1	0	4	x
Cc1cccc(N=Cc2[nH]c3ccc(Br)c(Cl)c3c2O)c1	6	0	97*	-10	0	MPTP abs DR=7.9*;MPTP cs DR=<2.5*
